Assay outcomes deposited in PubChem by National Center for Advancing Translational Sciences (NCATS).
A selection: hits, their analogues and other compounds. The true share with any hit is near 5.9%.
TrxR1 substrate: substrates of rat thioredoxin reductase 1; O89049; purified TrxR1 substrate turnover, NADPH consumption readout; Potency, µM (highest dose often 114 µM), for inactives: at the top dose activity change, negative = substrate turnover; 390,000 tested, 0.01% active; AID 588456; also: potency is read from the fitted curve at half-maximal effect; nearly all actives have a fitted effect of over 50% in size
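Rat TrxR1, dispensed at 90 nM, was prereduced with 400 uM NADPH (final) for 5 min at ~22 deg C, then incubated with compound 15 min before 400 uM selenite. A first-read NADPH fluorescence drop versus no-compound background flagged substrates.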
GALK inh: inhibitors of human galactokinase | P51570 | Purified GALK, Kinase-Glo residual ATP luminescence | Potency, µM (titrated, usually from 57.5 µM), inactives show top-dose activity change, negative = inhibition, usual class: inhibitors | 270,000 tested, 0.007% active; also: potency is read from the fitted curve at half-maximal effect
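Galactose (100 uM) and ATP (35 uM) were turned over by 5 nM GALK for 1 h at RT. Kinase-Glo Plus then converted the remaining ATP into a luminescent signal.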
RORgamma inh: inhibitors of mouse ROR gamma transcriptional activity; P51450; Drosophila S2 Gal4-RORgamma UAS-luciferase reporter, 20 h; Potency, µM (series often up to 53.6 µM), without a hit: at the top dose activity change, negative = inhibition, most hits filed as inhibitors; 310,000 tested, 5.4% active; AID 2551; also: potency is read from the fitted curve at half-maximal effect; nearly all actives have a fitted effect of over 60% in size
Target sequence (P51450 whole entry, looked up, the tested form may be a part): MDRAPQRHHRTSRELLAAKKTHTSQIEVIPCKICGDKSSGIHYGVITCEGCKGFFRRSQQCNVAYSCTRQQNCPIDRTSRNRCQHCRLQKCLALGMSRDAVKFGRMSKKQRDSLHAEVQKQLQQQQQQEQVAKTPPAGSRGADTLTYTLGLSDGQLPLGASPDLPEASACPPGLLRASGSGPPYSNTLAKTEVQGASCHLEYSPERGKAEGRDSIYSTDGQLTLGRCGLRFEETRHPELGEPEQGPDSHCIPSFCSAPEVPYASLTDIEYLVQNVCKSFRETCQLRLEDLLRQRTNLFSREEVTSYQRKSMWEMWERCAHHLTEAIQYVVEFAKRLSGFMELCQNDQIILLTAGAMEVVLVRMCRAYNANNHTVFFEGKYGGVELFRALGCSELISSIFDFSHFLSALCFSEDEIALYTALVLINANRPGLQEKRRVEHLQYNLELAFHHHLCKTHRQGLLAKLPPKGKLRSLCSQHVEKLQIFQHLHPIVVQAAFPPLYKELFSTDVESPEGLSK
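A Gal4/UAS one-hybrid system in insect cells: metallothionein-promoter Gal4–ROR gamma fusion plus Photinus luciferase reporter. Copper sulfate 700 uM final, 20 hr ambient incubation, luminescent detection after 10 min with reagent.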
rTrxR1 inhibitor: blocks rat thioredoxin reductase 1; recombinant rTrxR1, NADPH fluorescence consumption, selenite substrate; 390,000 tested, 1% active; Potency, µM (top dose mostly 114 µM), for the others: top-dose activity change, negative = inhibition, usual class: inhibitors; O89049; also: potency is read from the fitted curve at half-maximal effect; nearly all actives have a fitted effect of over 65% in size
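Rat TrxR1 (90 nM in the dispensed reagent) was pre-reduced with 400 uM NADPH for 5 min at room temperature, then incubated with compound for 15 min. After 400 uM selenite was added, NADPH fluorescence (Ex 340/Em 450 nm) was followed for 8 min.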
Coupling enz: coupling enzyme interference in Giardia aldolase counter-screen; coupling enzyme system counterscreen, AmpLite Red fluorescence; activity change, negative = inhibition, % at 58.2 µM, hits read low; 290,000 tested, 0.67% active; in the data active = activity change below about -30%
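Final compound at 57.5 uM, incubated 10 min at RT with coupling enzyme reagent (glyceraldehyde-3-phosphate), then 20 min with substrate and AmpLite Red detection. Fluorescence read at 525/598 nm; tests interference with the coupling assay, not aldolase inhibition.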
Gal4-VP16 FLuc: counter-screen for ROR gamma inhibitors: Gal4-VP16 reporter. 310,000 tested, 3.5% active. Potency, µM (highest dose often 53.6 µM), without a hit: at the highest dose activity, negative = inhibition, most hits filed as inhibitors. Drosophila S2 Gal4-VP16 UAS-luciferase, luminescence, 20 h;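 also: Gal4-VP16 expression switched on by copper sulfate through the metallothionein promoter; potency is read from the fitted curve at half-maximal effect; nearly all actives have a fitted effect of over 50% in size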
Active calls of the source: *; [ ] = dose if it differs, or a comment. Unless noted, calls follow the shape of the dose curve; as a rule, active = well fitted curve in the direction sought with a large enough effect; inconclusive = small, poorly fitted or top-dose-only effect, or another doubt; inactive = no such curve, though single readings can be large; an effect the other way counts as inactive or inconclusive. % is scaled to controls: 0 for no effect and ±100 for the full control effect.

Results for Cc1[nH]c2ccccc2c1SCCNC(=O)c1ccc(S(=O)(=O)N2CCCC2)cc1 ?
TrxR1 substrate: -1%[57.1 µM]; RORgamma inh: inconclusive; rTrxR1 inhibitor: 9%[57.1 µM]; Coupling enz: -2; Gal4-VP16 FLuc: 4%

What do the screens show for `Cc1cc(C)cc(N(CCC#N)C(=O)COC(=O)CCc2c[nH]c3ccccc23)c1`?
TrxR1 substrate: -13%; rTrxR1 inhibitor: -7%

How did Cc1noc(NS(=O)(=O)c2ccc(NC(=O)c3ccoc3C)cc2)c1C do in these assays?
TrxR1 substrate: -6%; GALK inh: 0%; RORgamma inh: -7%; rTrxR1 inhibitor: 28µM*; Coupling enz: 13; Gal4-VP16 FLuc: -4%

How did COc1ccc(N(C(=O)COc2ccccc2OC)S(=O)(=O)c2ccc(Cl)cc2)cc1 do in these assays?
TrxR1 substrate: -4%; rTrxR1 inhibitor: 4%

Results for COCCNC(=S)NC(=O)c1ccc(C(C)(C)C)cc1 ?
TrxR1 substrate: -1%; GALK inh: -2%; RORgamma inh: 2µM*; rTrxR1 inhibitor: inconclusive; Coupling enz: 1; Gal4-VP16 FLuc: 11µM*

How did CCOC(=O)NC(=O)COC(=O)CNC(=O)c1ccc(OCC)c(OCC)c1 do in these assays?
TrxR1 substrate: 7%[57.1 µM]; GALK inh: 6%; RORgamma inh: 1%; rTrxR1 inhibitor: 17%[57.1 µM]; Coupling enz: -1; Gal4-VP16 FLuc: -8%

How did O=C(CNCCc1ccc(F)cc1)Nc1cc(F)ccc1F do in these assays?
TrxR1 substrate: 9%; GALK inh: 0%; RORgamma inh: -1%; rTrxR1 inhibitor: 28%; Coupling enz: 0; Gal4-VP16 FLuc: 7%

How did COc1ccccc1-c1cc(C(F)(F)F)nc(S(=O)(=O)CCCC(=O)Nc2cc(Br)ccc2O)n1 do in these assays?
TrxR1 substrate: 0%; rTrxR1 inhibitor: inconclusive

How did CC1CC=C(c2ccccc2)C(=S)N1 (configuration not stated) do in these assays?
TrxR1 substrate: 6%[57.1 µM]; GALK inh: 2%; RORgamma inh: 1µM*; rTrxR1 inhibitor: -11%[57.1 µM]; Coupling enz: 7; Gal4-VP16 FLuc: 3.2µM*

How did COc1ccc(-c2n[nH]c(C)c2-c2ccc(Cl)cc2)c(O)c1 do in these assays?
TrxR1 substrate: -8%; GALK inh: 1%; RORgamma inh: 4µM*; rTrxR1 inhibitor: -3%; Coupling enz: 1; Gal4-VP16 FLuc: 7.1µM*

What do the screens show for `COc1cc(/C=N/NC(=O)c2nnn(-c3nonc3N)c2C(C)C)ccc1O`?
TrxR1 substrate: -3%; GALK inh: 3%; RORgamma inh: 17%; rTrxR1 inhibitor: 10%; Gal4-VP16 FLuc: 2%

How did NNc1nc(Nc2ccc([N+](=O)[O-])cc2)nc(N2CCCCCC2)n1 do in these assays?
TrxR1 substrate: -5%; GALK inh: 0%; RORgamma inh: inconclusive; rTrxR1 inhibitor: 9%; Coupling enz: 1; Gal4-VP16 FLuc: 16µM*

Results for COc1ccccc1OCC(=O)N/N=C/C=C/c1ccc([N+](=O)[O-])o1 ?
TrxR1 substrate: -3%; GALK inh: -2%; RORgamma inh: 11µM*; rTrxR1 inhibitor: 7.1µM*; Coupling enz: 0; Gal4-VP16 FLuc: 10µM*

How did CCOC(=O)c1nnn(-c2ccc([N+](=O)[O-])cc2[N+](=O)[O-])c1C do in these assays?
TrxR1 substrate: -1%; GALK inh: 1%; RORgamma inh: 7.1µM*; rTrxR1 inhibitor: 23%; Coupling enz: -21; Gal4-VP16 FLuc: inconclusive

How did CCn1cc(C(=O)NCc2ccc(C)o2)c2cc(OC)c(OC)cc2c1=O do in these assays?
TrxR1 substrate: -1%; GALK inh: 1%; RORgamma inh: 0%; rTrxR1 inhibitor: 22µM*; Coupling enz: -5; Gal4-VP16 FLuc: 1%

Results for CCOc1ccc2nc(NC(=O)c3ccccn3)sc2c1 ?
TrxR1 substrate: 2%; GALK inh: 11%; RORgamma inh: 0.71µM*; rTrxR1 inhibitor: 7%; Coupling enz: -3; Gal4-VP16 FLuc: 2.8µM*

Results for CC1CCN(S(=O)(=O)c2cn(CC(=O)Nc3ccc(OC(F)(F)F)cc3)cn2)CC1 ?
TrxR1 substrate: -7%; GALK inh: 7%; RORgamma inh: 0%; rTrxR1 inhibitor: -3%; Coupling enz: 0; Gal4-VP16 FLuc: -2%

Results for CC(=O)Nc1ccc(NC(=S)NC(=O)c2ccc(C(C)(C)C)cc2)cc1 ?
RORgamma inh: inconclusive; Gal4-VP16 FLuc: -5%

Results for O=C(N/N=C/c1ccco1)c1cc(-c2cccc(Br)c2)nc2ccccc12 ?
TrxR1 substrate: -7%; RORgamma inh: 3.2µM*; rTrxR1 inhibitor: -20%; Coupling enz: 2; Gal4-VP16 FLuc: 5.6µM*

Results for O=C(CCCc1nc(-c2ccccc2)no1)NCc1cccnc1 ?
TrxR1 substrate: 0%[57.1 µM]; GALK inh: 4%; RORgamma inh: inconclusive; rTrxR1 inhibitor: 18%[57.1 µM]; Coupling enz: -1; Gal4-VP16 FLuc: 5.6µM*

What do the screens show for `Cc1ccccc1C(=O)Oc1cccc2c(O)cccc12`?
TrxR1 substrate: 5%[57.1 µM]; GALK inh: 0%; RORgamma inh: -27%; rTrxR1 inhibitor: 8%; Coupling enz: -1; Gal4-VP16 FLuc: inconclusive

What do the screens show for `Cc1coc2c(C)c3oc(=O)c(CCC(=O)NCCN4CCOCC4)c(C)c3cc12`?
TrxR1 substrate: 18%; RORgamma inh: -28%; rTrxR1 inhibitor: 3%; Coupling enz: -4; Gal4-VP16 FLuc: -13%

Results for O=C(Nc1ccccc1N1CCOCC1)c1cnccn1 ?
TrxR1 substrate: 8%[57.1 µM]; GALK inh: -1%; RORgamma inh: -17%; rTrxR1 inhibitor: 9%[57.1 µM]; Coupling enz: -1; Gal4-VP16 FLuc: 4%

Results for CC(C)Cc1nc(S(=O)(=O)c2ccc(Cl)cc2)c(N2CCOCC2)o1 ?
TrxR1 substrate: 2%; GALK inh: -1%; RORgamma inh: -22%; rTrxR1 inhibitor: 8.9µM*; Coupling enz: 1; Gal4-VP16 FLuc: 11%

Results for CN1N=C(C(C)(C)C)CC1=O ?
TrxR1 substrate: 11%[57.1 µM]; GALK inh: 0%; RORgamma inh: 7%; rTrxR1 inhibitor: -62%; Coupling enz: -32*; Gal4-VP16 FLuc: 0%

Results for COc1ccc(-c2cc(-c3ccc(C)cc3)n[nH]2)c(O)c1 ?
TrxR1 substrate: -3%[57.1 µM]; RORgamma inh: 2.5µM*; rTrxR1 inhibitor: 0%[57.1 µM]; Coupling enz: -8; Gal4-VP16 FLuc: 20µM*

Results for N#CC1=C(N)SC(N)=C(C#N)C1c1ccc([N+](=O)[O-])cc1 ?
TrxR1 substrate: -1%; GALK inh: -3%; RORgamma inh: inconclusive; rTrxR1 inhibitor: 50µM*; Coupling enz: -11; Gal4-VP16 FLuc: inconclusive

Results for CCOC(=O)C1CCCN(Cc2nc(N)nc(Nc3ccc(Cl)cc3)n2)C1 (configuration not stated) ?
TrxR1 substrate: 9%[57.1 µM]; GALK inh: 0%; RORgamma inh: 13µM*; rTrxR1 inhibitor: -36%; Coupling enz: -1; Gal4-VP16 FLuc: inconclusive
